Molecules are shown by their SMILES. Results filed as inconclusive are left out. The source made the active and inactive calls. Calls come from the whole dose curve; as a rule, active = well fitted inhibition curve with a large enough effect in the signal ratio in the repeat runs (not every such curve was filed as active); inconclusive = weak or mixed curves, or effect the other way; inactive = no such curve, though single readings can be large or run the other way; the % refers to the signal ratio.

We go through 40 compounds from PubChem BioAssay (Tox21).

Sequence of Peroxisome proliferator-activated receptor delta (Homo sapiens) (Q03181 whole entry, looked up): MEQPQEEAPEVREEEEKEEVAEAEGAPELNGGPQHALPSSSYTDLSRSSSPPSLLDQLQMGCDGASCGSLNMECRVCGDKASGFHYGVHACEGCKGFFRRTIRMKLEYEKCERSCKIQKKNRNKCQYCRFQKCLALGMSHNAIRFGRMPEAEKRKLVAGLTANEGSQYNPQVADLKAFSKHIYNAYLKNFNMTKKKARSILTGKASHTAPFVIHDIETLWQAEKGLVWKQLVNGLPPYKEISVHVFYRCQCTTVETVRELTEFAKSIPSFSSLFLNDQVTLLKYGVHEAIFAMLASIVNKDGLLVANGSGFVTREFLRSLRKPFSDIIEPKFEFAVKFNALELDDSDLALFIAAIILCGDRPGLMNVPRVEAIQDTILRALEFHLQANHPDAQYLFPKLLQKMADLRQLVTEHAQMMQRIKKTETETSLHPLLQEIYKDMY

In the assay the target is Peroxisome proliferator-activated receptor delta (Homo sapiens) (UniProt Q03181). In words: qHTS assay to identify small molecule antagonists of the peroxisome proliferator-activated receptor delta (PPARd) signaling pathway (AID 743215).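 Note: cells stimulated with agonist L165041 at 300 nM final during compound exposure.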 To be noted: HEK293H PPARd-UAS-bla, beta-lactamase FRET ratio, antagonist, 17 h; series mostly up to 62 µM. The source says:
U.S. Tox21 Program National Center for Advancing Translational Sciences [NCATS] NIH Chemical Genomics Center [NCGC] U.S. Environmental Protection Agency [EPA] National Institutes of Environmental Health Sciences [NIEHS] National Toxicology Program [NTP] U.S. Food and Drug Administration [FDA] Tox21 Assay Overview: The peroxisome proliferator-activated receptors (PPARs) are lipid-activated transcription factors of the nuclear receptor superfamily with three distinct subtypes namely PPAR alpha, PPAR delta (PPARd) and PPAR gamma. All these subtypes heterodimerizes with Retinoid X receptor (RXR) and have different physiological functions. […] To identify the compounds that inhibit PPAR-delta signaling, GeneBLAzer PPAR delta UAS-bla HEK293H cell line (Invitrogen, Carlsbad, CA, USA) containing a beta-lactamase reporter gene under the control of an Upstream Activator Sequence (UAS) was used to screen the Tox21 compound library.
Tox21 Assay Protocol Summary: PPARd-bla cells were dispensed at 3000 cells/5uL/well in 1536-well black wall/clear bottom plates using a Multidrop Combi (Thermo Fisher Scientific, Waltham, MA) dispenser. After the assay plates were incubated at 37 C and 5% CO2 for 5 h, 23 nL of compounds dissolved in DMSO, positive controls or DMSO only was transferred to the assay plate by a Pintool station (Kalypsys, San Diego, CA), followed by addition of 1ul L165041 (300 nM, final concentration in the wells). The assay plates were incubated at 37 C for 17 h, and then 1 uL of LiveBLAzerTM B/G FRET substrate was added using a Bioraptr Flying Reagent Dispenser (FRD) workstation (Beckman Coulter, Indianapolis, IN, USA). The assay plates were incubated at room temperature for 2 h and fluorescence intensity was measured by an Envision plate reader (PerkinElmer, Shelton, CT).
As to `CCS(=O)(=O)CCSP(=O)(OC)OC`, the result was inactive.

As for `CCc1cc2c(s1)-n1c(C)nnc1CN=C2c1ccccc1Cl`, the result was inactive.

As to `CS(=O)(=O)c1cc(C(F)(F)F)ccc1C(=O)c1cnoc1C1CC1`, the result was inactive.

As to `CCN(CC)C(C)C(=O)c1ccccc1` (stereo not given), the outcome was inactive.

Regarding `CC(=O)C(Cl)Cl`, the outcome was inactive.

For the compound `CN(C)CCc1ccc(O)cc1`, the result was inactive.

On to `ClC(Cl)Br`, for which the result was inactive.

`COc1cc(OC)nc(NC(=O)NS(=O)(=O)c2ncccc2C(=O)N(C)C)n1`: the result was inactive.

`N#CCCC#N`: the outcome was inactive.

On to `CN1C[C@@H](NS(=O)(=O)N(C)C)C[C@@H]2c3cccc4c3c(cn4C)C[C@H]21`, for which the result was inactive.

Take `CCSC(=O)N(CC)C1CCCCC1`: the result was inactive.

As to `CC(CC(C#N)(c1ccccc1)c1ccccc1)N(C)C` (stereo not given), the result was inactive.

Take `ClCC(Cl)Cl`: the result was inactive.

Consider `ClCCCN1CCN(c2cccc(Cl)c2)CC1`, for which the outcome was inactive.

`O=C1OC(=O)C2C1C1(Cl)C(Cl)=C(Cl)C2(Cl)C1(Cl)Cl` (stereo not given): the result was inactive.

As for `CC(Oc1ccc(Oc2ncc(C(F)(F)F)cc2Cl)cc1)C(=O)O` (stereo not given), the outcome was inactive.

With `CNC(=O)N(C)c1nc2ccccc2s1`, the outcome was inactive.

For `CCCCCCI`, the result was inactive.

`COP(=S)(OC)Oc1c(Cl)cc(C)cc1Cl`: the outcome was inactive.

On to `CN1CCC(O)(c2ccc(F)cc2)C(C(=O)c2ccc(F)cc2)C1` (stereo not given), for which the result was inactive.

On to `CCN(CC)C(=O)[C@@H]1C=C2c3cccc4[nH]cc(c34)C[C@H]2N(C)C1`, for which the result was inactive.

`CCCCC(=O)Cl`: the outcome was inactive.

Consider `COc1ccc(C(=O)N2CCCC2=O)cc1`, for which the result was inactive.

As for `N#Cc1c(Cl)cccc1Cl`, the outcome was inactive.

For `COP(N)(=S)Oc1ccccc1C(=O)OC(C)C` (stereo not given), the result was inactive.

Turning to `CC(C)(C)C(=O)C(Oc1ccc(Cl)cc1)n1cncn1` (stereo not given), the outcome was inactive.

For the compound `CCN(CC)CCOC(=O)C(C)(c1ccccc1)c1ccccc1`, the result was inactive.

With `O=C(O)C(Br)CBr` (stereo not given), the outcome was inactive.

In the case of `C=CC1CC=CCC1` (stereo not given), the result was inactive.

Regarding `COC(=O)C(C)Oc1ccc(Oc2ccc(Cl)cc2Cl)cc1` (stereo not given), the outcome was inactive.

For `O=[N+]([O-])c1cc(Cl)c(Cl)c(Cl)c1`, the result was inactive.

As to `COP(=S)(OC)Oc1ccc(S(N)(=O)=O)cc1`, the outcome was inactive.

With `CCCCc1ccc(O)cc1`, the result was inactive.

For the compound `NC(=O)c1cc([N+](=O)[O-])cc([N+](=O)[O-])c1`, the result was inactive.

On to `Cc1nc(N)nc(N)n1`, for which the result was inactive.

As to `CC1=NNC(=O)N(/N=C/c2cccnc2)C1`, the result was inactive.

In the case of `O=[N+]([O-])c1cccc2cccnc12`, the outcome was inactive.

Consider `ClCC(Cl)(Cl)Cl`, for which the result was inactive.

Regarding `CCNc1nc(NC(C)C)nc(OC)n1`, the result was inactive.

Consider `C=C(C)CN(CC)c1c([N+](=O)[O-])cc(C(F)(F)F)cc1[N+](=O)[O-]`, for which the result was inactive.
